Source: PubChem BioAssay
Sampled rows, rich in hits. Any-hit rate of the full collection: about 28%.
CYP2C19 inh: human CYP2C19 inhibition | P33261 | CYP2C19 Supersomes, luciferin-H EGE luminescence, 30 min | inhibition, % at 5 µM | 21% of 96,000 active | AID 778;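 active = CYP2C19 inhibition above a set limit at 5 µM in the primary screen, cut at about 50% in these data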
Target sequence (P33261 whole entry, looked up): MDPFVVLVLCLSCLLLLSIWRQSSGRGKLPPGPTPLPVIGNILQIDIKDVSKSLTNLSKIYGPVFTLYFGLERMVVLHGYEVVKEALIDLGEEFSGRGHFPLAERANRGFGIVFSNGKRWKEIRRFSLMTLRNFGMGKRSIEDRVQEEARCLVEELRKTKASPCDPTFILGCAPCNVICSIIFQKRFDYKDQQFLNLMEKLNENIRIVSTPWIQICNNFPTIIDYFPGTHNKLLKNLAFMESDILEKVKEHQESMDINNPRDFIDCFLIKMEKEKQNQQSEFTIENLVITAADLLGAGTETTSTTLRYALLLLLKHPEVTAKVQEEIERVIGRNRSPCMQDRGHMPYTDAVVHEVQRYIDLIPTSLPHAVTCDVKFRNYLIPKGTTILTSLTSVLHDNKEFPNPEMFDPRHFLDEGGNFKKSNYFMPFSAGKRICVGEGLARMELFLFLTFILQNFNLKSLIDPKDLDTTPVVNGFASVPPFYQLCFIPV
CYP2C9 activ: CYP2C9 (human) activation; activation factor at 5 µM; P11712; recombinant CYP2C9, luciferin-H conversion, luminescence; hits give high values; factor 1 = untreated enzyme, 0 = blocked; AID 1024; 1.4% of 96,000 active;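 active = activation factor of 2 or more for CYP2C9 at a 5 µM dose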
Plk1 PBD FP: blocks phosphopeptide binding to human Plk1 polo box domain. Plk1 PBD phosphopeptide binding, fluorescence polarization. AID 693. inhibition, %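 (tested at about 20 µM)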. P53350. 0.13% of 97,000 active; in the data active = inhibition above about 34%, passing the limit was not always enough
PLK1 kinase inh: PLK1 (human) kinase inhibition; inhibition, % at 10 µM; recombinant PLK1 kinase, TR-FRET peptide phosphorylation; 0.53% of 97,000 active;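 active = inhibition of 50% or more in the single-concentration screen; inactive = inhibition below 50%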
CYP2C19 act: increases human CYP2C19 enzyme activity | 96,000 tested, under 10 active | AID 1025 | activation factor at 5 µM | recombinant CYP2C19, luciferin-H EGE luminescence; hits give high values; 0 = fully inhibited enzyme, 1 = untreated enzyme | P33261;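 active = activation factor of at least 2 at 5 µM in the primary screen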
CYP2C9 inhib: blocks human cytochrome P450 2C9; P11712; CYP2C9 Supersomes, luciferin-H conversion, luminescence; inhibition, % at 5 µM; 20% of 96,000 active; AID 777;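 active = blocking of liver enzyme CYP2C9 beyond about 50% at 5 µM, limit read from the data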
Numbers stand for hits; . = inactive; / = no result shown.

SMILES	CYP2C19 inh	CYP2C9 activ	Plk1 PBD FP	PLK1 kinase inh	CYP2C19 act	CYP2C9 inhib
CCc1ccc(CNCCNCC(C)O)cc1 (stereo not given)	.	.	.	.	.	.
CCOc1ccc(C2Nc3ccc4ccccc4c3-c3c2c(=O)oc2ccccc32)cc1 (stereo not given)	52.4	.	.	.	.	84.3
CCOC(=O)c1ccccc1NC(=O)CN(c1ccccc1)S(=O)(=O)N(C)C	86	.	.	.	.	94
COc1cc(NC(=O)c2ccccc2Cl)c(OC)cc1NC(=O)CN1CCOCC1	.	.	.	.	.	.
CCc1nc(SCc2cccnc2)c2c(=O)n(C)c(=O)n(C)c2n1	94.3	.	.	.	.	.
CCOCCCNC(=O)c1ccc2c(c1)N(Cc1ccccc1)C(=O)CS2=O (stereo not given)	.	.	.	.	.	.
CC(C)c1ccc(CN(C(=O)c2cc3ccccc3oc2=O)C2CCS(=O)(=O)C2)cc1 (stereo not given)	.	.	.	.	.	62.5
O=C(COC(=O)c1ccncc1)NCc1ccccc1	85	.	.	.	.	65
Cc1ccc(C(=O)N/C(=C\c2cccs2)C(=O)NCCCn2ccnc2)cc1C	.	.	.	.	.	54
O=c1c2cc(N3CCOCC3)ccc2[nH]c(=S)n1CCN1CCCC1	.	.	/	/	.	.
Cc1cc(C)c(S(=O)(=O)N2CCN(c3ccc([N+](=O)[O-])c(-n4nc(C)cc4C)c3)CC2)c(C)c1	.	.	.	.	.	60.2
Brc1cc2c(cc1/C=N/Nc1nc(N3CCCC3)nc(N3CCOCC3)n1)OCO2	.	.	.	.	.	.
Cc1cc(C)c(S(=O)(=O)c2ccccc2)c(OC(=O)c2c(Cl)cccc2Cl)n1	.	.	.	.	.	.
CCCN(CCC)S(=O)(=O)c1cccc(C(=O)Nc2ccc3c(c2)OCO3)c1	.	.	.	.	.	63.0
CC(C)c1ccc(CNC(=O)CSCC(=O)Nc2ccc3ccccc3c2)cc1	.	.	.	.	.	.
Clc1cccc(Cl)c1Cn1c(-c2cccnc2Cl)nc2ccccc21	.	.	.	.	.	.
CC(C)(C)C(=O)NC1CCN(S(=O)(=O)c2cccc(C(F)(F)F)c2)CC1	81	.	/	/	.	.
Cc1cccc(-n2nc([N+](=O)[O-])c(=NCc3cccnc3)n2O)c1	60	.	.	.	.	.
COc1ccc(C2C(C#N)=C(N)Oc3n[nH]c(C)c32)cc1Cn1nc(C)c([N+](=O)[O-])c1C (stereo not given)	56	.	.	.	.	54
CCOC(=O)C1C(=O)NC(SCC(N)=O)=C(C#N)C1c1ccccc1OCC (stereo not given)	76.5	.	/	/	.	.
COc1cc(-c2csc(C)n2)ccc1O	.	.	.	.	.	.
CSCC[C@H](NC(=O)CCn1nnc2ccccc2c1=O)C(=O)O	.	.	.	.	.	.
COc1ccccc1N(CC(=O)N/N=C/c1ccc(OCC(=O)NCc2ccco2)cc1)S(=O)(=O)c1ccc(C)cc1	89	.	.	.	.	96
CCC(OC(=O)c1cccs1)C(=O)NC1CCCCC1 (stereo not given)	75	.	.	.	.	.
COc1ccc(C(=O)c2c[nH]c(C(=O)NCc3cccs3)c2)cc1	.	.	.	.	.	.
SMILES	CYP2C19 inh	CYP2C9 activ	Plk1 PBD FP	PLK1 kinase inh	CYP2C19 act	CYP2C9 inhib
COc1ccc(-c2cc(C(=O)NCCCn3ccnc3)no2)cc1OC	65	.	.	.	.	50
CC(=O)Nc1ccc(S(=O)(=O)N2CCN(c3cc(C)nc4ccccc34)CC2)cc1	.	.	.	.	.	66.2
CC(C)CCN(CCC(C)C)C/C(O)=C(\C#N)c1nc(-c2ccccc2)cs1	.	.	.	.	.	.
CC1CCCCN1C(=O)CSc1nc2ccccc2n1CC(=O)N1CCc2ccccc21 (stereo not given)	82	.	/	/	.	99
COC(=O)CSc1nnc(CNC(=O)c2ccc(S(=O)(=O)N3CCCCC3)cc2)n1C	.	.	.	.	.	.
CN(C1CCCCC1)S(=O)(=O)c1ccc(NC(=O)c2ccc(Br)o2)cc1	94	.	.	.	.	98
Cc1ccc(S(=O)(=O)NC(CN2CCOCC2)=NCCNS(=O)(=O)c2ccccc2)cc1	.	.	.	.	.	52.2
